These results are taken from PubChem BioAssay AID2221 (Broad Institute, 2009).

Screen size: about 290,000 compounds; about 2,200 (0.76%) were called active. No stated cut-off is given here; in the data, active means inhibition above about 30%; inconclusive means no clear call, values can overlap the other calls; inactive means below that. The entries come from a sample that favours actives as a whole.

By inhibition is commonly meant the change of the read-out against control, counted positive when it falls.

The target of this experiment is Protein RecA (Mycobacterium tuberculosis (strain ATCC 25618 / H37Rv)) (UniProt P9WHJ3). Description: Mtb RecA intein splicing inhibitors, primary screen, biochemical, fluorescence, HTS (AID 2221).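 Further: 0% = vehicle wells and 100% = reference inhibitor control wells.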 As to conditions: cell-free RecA intein splicing, stronger effect = higher value, concentration not given here.
Protein RecA (Mycobacterium tuberculosis (strain ATCC 25618 / H37Rv)), sequence (P9WHJ3 whole entry, looked up): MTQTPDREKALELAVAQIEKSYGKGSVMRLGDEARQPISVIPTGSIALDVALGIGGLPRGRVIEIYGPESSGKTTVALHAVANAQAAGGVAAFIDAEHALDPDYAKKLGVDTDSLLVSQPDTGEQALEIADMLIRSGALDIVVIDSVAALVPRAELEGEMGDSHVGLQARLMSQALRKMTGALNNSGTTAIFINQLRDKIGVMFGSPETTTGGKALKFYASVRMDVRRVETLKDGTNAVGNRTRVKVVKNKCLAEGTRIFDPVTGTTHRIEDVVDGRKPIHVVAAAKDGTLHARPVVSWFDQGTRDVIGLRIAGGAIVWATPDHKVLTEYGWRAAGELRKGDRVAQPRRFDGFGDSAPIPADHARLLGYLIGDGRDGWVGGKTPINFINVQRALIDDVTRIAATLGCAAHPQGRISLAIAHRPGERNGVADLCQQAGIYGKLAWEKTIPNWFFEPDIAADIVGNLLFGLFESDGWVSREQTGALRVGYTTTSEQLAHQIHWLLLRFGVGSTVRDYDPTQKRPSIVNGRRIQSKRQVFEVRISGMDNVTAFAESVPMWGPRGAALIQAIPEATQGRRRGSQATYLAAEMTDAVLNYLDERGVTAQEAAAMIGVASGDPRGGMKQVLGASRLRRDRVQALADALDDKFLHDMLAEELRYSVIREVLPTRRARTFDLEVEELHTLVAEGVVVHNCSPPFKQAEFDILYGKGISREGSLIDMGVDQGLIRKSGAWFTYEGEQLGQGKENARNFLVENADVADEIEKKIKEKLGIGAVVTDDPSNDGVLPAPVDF
Consider `CCN(CC)S(=O)(=O)c1ccc(Cl)c(NC(=O)c2ccncc2)c1`, for which the inhibition was -0.0873% (inactive).

In the case of `O=C(c1nnc(-c2ccc(Cl)cc2)o1)C1CCCC1`, the inhibition was -10.3% (inactive).

`O=C(CSc1nc2ccccc2c(=O)[nH]1)Nc1nc(-c2ccc(Br)cc2)cs1`: the inhibition is 1.49% (inactive).

As to `Cc1cccc(CS(=O)(=O)c2ncc(Cl)c(C(=O)Nc3ccc(F)cc3)n2)c1`, the inhibition was 31.6% (active).

As to `CCc1ccc2nc(Nc3ncc(C(C)=O)c(C)n3)nc(C)c2c1`, the inhibition was 1.55% (inactive).

As to `CCC1=C(C(=O)OC)C(c2cc(OC)ccc2OC)C(C#N)=C(N)O1` (configuration not stated), the inhibition is -1.35% (inactive).

`CCCCC(O)(CCCC)C(=O)NN(C(=O)CCl)c1ccccc1`: the inhibition was 42.8% (active).

In the case of `Cc1nnc(SCC(=O)N2CCOCC2)[nH]c1=O`, the inhibition is -0.0115% (inactive).

For `CCN(CC)c1ccc2oc(=O)c(C)nc2c1`, the inhibition is 30.2% (active).

Take `COc1cccc(OCCCN2CCCCCC2)c1`: the inhibition is -1.65% (inactive).

Consider `O=C(O)C1CCCN(CCC=C(c2ccccc2)c2ccccc2)C1` (configuration not stated), for which the inhibition is -1.43% (inactive).

In the case of `O=S(=O)(Nc1n[nH]c(C(F)(F)F)n1)c1ccccc1`, the inhibition was -1.49% (inactive).

As for `Cc1oc2c(c1C(=O)N1CCOCC1)C(=O)c1ccccc1C2=O`, the inhibition is 86% (active).

On to `O=C(Nc1ccccc1-c1nnn(CC(=O)N2CCN(c3ccccc3)CC2)n1)c1cccs1`, for which the inhibition was 0.619% (inactive).

On to `Cc1cc(NC(=O)CCC2COc3ccccc3O2)no1` (configuration not stated), for which the inhibition is 2.09% (inactive).

For `CC(C)(C)n1nc(Cc2cccc3ccccc23)c(C#N)c1N`, the inhibition was 4.34% (inactive).

`O=c1oc2ccccc2c(NC2CCCCC2)c1NS(=O)(=O)c1ccc(Cl)cc1`: the inhibition was -0.796% (inactive).

Take `Cc1ccc(-c2nnc(Nc3ccc(C(=O)N(C)C)cc3)c3ccccc23)cc1S(N)(=O)=O`: the inhibition is -0.54% (inactive).

Regarding `CCN(CC)CCNC(=O)c1sc2ncn(CC(=O)Nc3ccc(C)c(Cl)c3)c(=O)c2c1C`, the inhibition is -0.641% (inactive).

With `O=S(N1CCCCCC1)C12CC3CC(CC(C3)C1)C2` (configuration not stated), the inhibition was -0.132% (inactive).

For the compound `COc1ccccc1OCCCCCCN1CCN(C)CC1`, the inhibition was -1.55% (inactive).

With `O=C1/C(=C\c2ccc3c(c2)OCO3)N2CCC1CC2`, the inhibition was -0.267% (inactive).

On to `CCOc1ccc(-n2c(SCC(N)=O)nnc2-c2ccco2)cc1`, for which the inhibition is 1.21% (inactive).

Consider `Cc1cccc(NC(=O)c2nc(S(=O)(=O)Cc3ccccc3)ncc2Cl)c1`, for which the inhibition is 78% (active).

Consider `COc1ccc(N(C(=O)c2snc(C(N)=O)c2N)C(C(=O)NC2CCCC2)c2ccc(C)o2)c(OC)c1` (configuration not stated), for which the inhibition was 5.96% (inactive).

As for `Cc1ccccc1Cn1c(=O)[nH]c2ccccc21`, the inhibition was 3.55% (inactive).

In the case of `O=C(CN1CCc2cc3c(cc2C1)OCCCO3)Nc1ccccc1`, the inhibition is 1.99% (inactive).
